Screening results as filed in PubChem BioAssay.
An excerpt weighted towards active compounds, which were near 9.9% of everything screened.
Tau fibril FP: blocks human tau fibril formation measured by polarization; P10636; K18 P301L tau heparin fibrillization, Alexa594 FP, 6 h; Potency, µM (top dose mostly 57.7 µM), hits mostly inhibitors; 280,000 tested, 0.39% active; AID 1468; also: nearly all actives have a fitted effect of over 55% in size
Target sequence (P10636 561-689 P618L limits assumed): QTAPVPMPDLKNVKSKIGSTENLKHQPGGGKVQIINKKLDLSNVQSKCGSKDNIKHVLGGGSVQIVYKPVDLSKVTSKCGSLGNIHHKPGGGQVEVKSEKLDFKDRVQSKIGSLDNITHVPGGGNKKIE
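Human K18 P301L fragment (15 uM unlabeled plus 0.24 uM Alexa 594-labeled) in 100 mM sodium acetate pH 7 with compound, aggregation induced by 20 uM heparin for 6 hr at 37 C. ThT (30 uM) added for 1 hr, then Alexa 594 FP read.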
Tau fibril ThT: tau fibrillization inhibition (ThT binding). 270,000 tested, 2.1% active. recombinant tau K18 P301L, heparin-induced fibrillization, ThT fluorescence. AID 1460. Potency, µM (series often up to 57.4 µM), hits mostly inhibitors. P10636; also: nearly all actives have a fitted effect of over 55% in size
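K18 P301L tau (15 uM + 0.24 uM Alexa 594-tagged), heparin 20 uM, NaOAc pH 7, 6 h 37 C; ThT 30 uM, 1 h RT, ex 450/em 510 nm.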
KDM4E inh: JMJD2E (human) inhibition; B2RXH2; JMJD2E catalytic domain, FDH-coupled NADH fluorescence (FDH is formaldehyde dehydrogenase); Potency, µM (highest dose often 57.1 µM), hits mostly inhibitors; 230,000 tested, 1.6% active; AID 2147; active = well fitted inhibition curve with a large enough effect, not every such curve was filed as active; inconclusive = small, poorly fitted or top-dose-only effect, or another doubt; inactive = no such curve, though single readings can be large or run the other way; also: nearly all actives have a fitted effect of over 50% in size
Tau fluor cs: counter-screen for tau fibril formation inhibitors; AID 1463; 280,000 tested, 0.93% active; Potency, µM (series often up to 57.7 µM); tau K18 P301L (four-repeat tau fragment) Alexa594 fluorescence, heparin fibrillization; also: nearly all actives have a fitted effect of over 55% in size
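Human K18 P301L tau (15 uM unlabeled plus 0.24 uM Alexa 594-labeled, final) in 100 mM sodium acetate pH 7 was mixed with compound and 20 uM heparin and incubated 6 hr at 37 C.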
ALDH1A1 block: blocks purified human ALDH1A1 activity; P00352; Purified ALDH1A1, NADH fluorescence, propionaldehyde substrate; Potency, µM (highest dose often 75.3 µM), usual class: inhibitors; 220,000 tested, 7.3% active; active = well fitted inhibition curve with a large enough effect, not every such curve was filed as active; inconclusive = small, poorly fitted or top-dose-only effect, or another doubt; inactive = no such curve, though single readings can be large or run the other way
HPGD block: blocks human HPGD enzyme activity; P15428; purified HPGD, NADH fluorescence kinetic, PGE2 substrate; Potency, µM, actives largely listed as inhibitors; 150,000 tested, 4.3% active; active = well fitted inhibition curve with a large enough effect, not every such curve was filed as active; inconclusive = small, poorly fitted or top-dose-only effect, or another doubt; inactive = no such curve, though single readings can be large or run the other way
Target sequence (P15428 whole entry, looked up): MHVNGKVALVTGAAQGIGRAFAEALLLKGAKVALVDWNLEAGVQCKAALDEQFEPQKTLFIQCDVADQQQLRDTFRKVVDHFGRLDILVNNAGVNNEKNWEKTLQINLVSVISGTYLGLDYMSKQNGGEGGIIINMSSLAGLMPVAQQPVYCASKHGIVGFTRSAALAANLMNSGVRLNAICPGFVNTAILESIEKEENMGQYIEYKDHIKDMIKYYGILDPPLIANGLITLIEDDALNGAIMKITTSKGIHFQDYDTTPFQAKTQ
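20 nM HPGD preincubated 15 min at room temperature with compound in 50 mM Tris-HCl pH 8, 0.01% Tween 20. Started with 1 mM NAD+ and 30 uM prostaglandin E2; NADH fluorescence (360/450 nm) read 5 times over 30-s intervals, last minus first.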
Of the large screens only hits and unclear results are named; the others gave an inactive call; [ ] = remark or other dose. Unless noted, calls follow the shape of the dose curve; as a rule, active = well fitted curve in the direction sought with a large enough effect; inconclusive = small, poorly fitted or top-dose-only effect, or another doubt; inactive = no such curve, though single readings can be large; an effect the other way counts as inactive or inconclusive.

CC1=CC2(O)OCCN(CCO)C2=CC1=O (stereo not given)	Tau fibril FP inconclusive, Tau fibril ThT 28.2µM, KDM4E inh 25.1µM, Tau fluor cs inconclusive
CCc1nnc(NS(=O)(=O)c2ccc(NC(=S)NC(=O)c3ccc(Br)cc3)cc2)s1	HPGD block 14µM
Cc1ccc(S(=O)(=O)/N=C(\CCl)N2CCOCC2)cc1	ALDH1A1 block 28µM
CS[C@@H](CC(=O)O)C(=O)O	none (no result: Tau fibril FP, Tau fibril ThT, KDM4E inh, Tau fluor cs)
O=C(/C=C/c1ccc(O)c(O)c1)OC1C(O)CC(OC(=O)/C=C/c2ccc(O)c(O)c2)(C(=O)O)CC1O (stereo not given)	KDM4E inh 3.2µM (no result: HPGD block)
O=C(CSc1nc2ccccc2[nH]1)Nc1ccc2c(c1)OCCO2	Tau fibril ThT inconclusive, ALDH1A1 block inconclusive
COc1ccc(C2=NC(=O)/C(=C\c3cc(OC)c(OC)c(OC)c3)O2)cc1	none
Oc1[nH]c2ccccc2c1N=Nc1nc2ccccc2s1	Tau fibril ThT 2µM, Tau fluor cs inconclusive
CC(=O)Nc1cc(O)cc(O)c1	none (no result: ALDH1A1 block, HPGD block)
O=C(COC(=O)Cn1c(C(F)(F)F)nc2ccccc21)Nc1ccc2c(c1)OCCO2	none
CC(/C=C1\SC(=S)N(NC(=O)c2ccccc2C)C1=O)=C\c1ccccc1	Tau fibril ThT 4µM, Tau fluor cs inconclusive, ALDH1A1 block inconclusive
CCCCN1C(=S)NC[C@@H]1Cc1ccc(O)cc1	none (no result: ALDH1A1 block, HPGD block)
O=C(/C=C/c1ccc(Cl)c([N+](=O)[O-])c1)Nc1ccc(N2CCCC2)c(Cl)c1	Tau fibril ThT 1µM, Tau fluor cs inconclusive
O=P(c1ccccc1)(c1ccccc1)c1nc(-c2ccc(Cl)cc2)oc1N1CCOCC1	Tau fibril ThT inconclusive, KDM4E inh 3.2µM, ALDH1A1 block inconclusive (no result: HPGD block)
COc1ccc(N2C(=O)CCSC23C(=O)N(Cc2ccc(F)cc2)c2ccccc23)cc1Cl (stereo not given)	Tau fibril ThT inconclusive (no result: KDM4E inh, ALDH1A1 block, HPGD block)
CCCc1nc2oc3c(OC)ncnc3c2c2c1COC(C)(C)C2	ALDH1A1 block 0.891µM
O=C(CN1C(=O)COc2ccc(S(=O)(=O)NC3CCCC3)cc21)NCc1ccccc1Cl	none (no result: KDM4E inh, ALDH1A1 block, HPGD block)
O=C(Nc1nnc(S(=O)(=O)N2CCCCC2)s1)c1ccc(F)cc1	Tau fibril ThT 4.5µM, Tau fluor cs inconclusive (no result: KDM4E inh, ALDH1A1 block, HPGD block)
Cc1cc(/C=C2\SC(=S)NC2=O)c(C)n1-c1cccc(O)c1	Tau fibril ThT 16µM, Tau fluor cs inconclusive, ALDH1A1 block inconclusive (no result: HPGD block)
CCOC(=O)c1ccc(S(=O)(=O)NCC(c2ccc(N(C)C)cc2)c2c[nH]c3ccccc23)cc1 (stereo not given)	none
CC1CC(C)CN(c2ccc([N+](=O)[O-])cc2-c2nn[nH]n2)C1 (stereo not given)	KDM4E inh 3.2µM
COC(=O)CC/C(O)=C1\C(=O)CC(C)(C)CC1=NCCc1nc2ccccc2[nH]1	none (no result: HPGD block)
CC(=O)Nc1ccc(NC(=O)c2cc3c(=O)n(Cc4cccnc4)ccc3nc2C)cc1	none (no result: KDM4E inh, ALDH1A1 block, HPGD block)
O=C(CCSCc1cccc(Cl)c1)NCCc1ccccc1	ALDH1A1 block inconclusive, HPGD block 8.9µM
CCOc1ncccc1C(=O)Nc1ccc(Cl)c(S(=O)(=O)N2CCCC2)c1	ALDH1A1 block 4.5µM (no result: HPGD block)
CSc1oc(-c2ccc(F)cc2)nc1S(=O)(=O)c1ccccc1	ALDH1A1 block 28µM, HPGD block inconclusive
CC(NC(=O)C1CCCC1)C1CC2CCC1C2 (stereo not given)	HPGD block 28.2µM
CCN1CCN(C(=O)CN(C)S(=O)(=O)c2ccc(OC)c(C)c2)CC1	none
CCNC(=O)CN(C1CCCCC1)S(=O)(=O)c1ccc(F)cc1	none
CCOC(=O)N1CCN(c2nnnn2-c2ccccc2)CC1	ALDH1A1 block inconclusive
O=C(COC(=O)CNS(=O)(=O)c1ccc2ccccc2c1)Nc1ccccc1Sc1ccccc1	ALDH1A1 block 18µM
CC(C)NC[C@@H](O)COc1ccc(COCCOC(C)C)cc1	none
COc1ccc(CCn2c(-c3ccco3)nc3ccccc3c2=O)cc1OC	none
O=C(O)c1cccc(NC2=C(Cl)C(=O)c3ccccc3C2=O)c1	Tau fibril FP 25µM, Tau fibril ThT 2.8µM, Tau fluor cs 4µM[quencher], ALDH1A1 block 32µM (no result: HPGD block)
